Compound activity deposited in PubChem BioAssay by ICCB-Longwood Screening Facility, Harvard Medical School.
In the library only some 1.4% were active in any assay of this set; here they are far more common.
PV pol inh = poliovirus RNA polymerase inhibition | poliovirus polymerase elongation, fluorescence polarization; stronger effect = lower value | % elongation, % (compound at 16.7 µg/mL) | 0.66% of 150,000 active; in the data active means % elongation below about 90%
MbtI inh = inhibitors of Mycobacterium tuberculosis siderophore enzyme MbtI; AID 493033; 0.89% of 100,000 active; purified MbtI enzyme, fluorescence intensity read-out; inhibition, % (test concentration not listed); in the data active means inhibition mostly above about 56%, no sharp cut-off; inactive means mostly below about 77%
Target sequence (P9WFX0 whole entry, looked up): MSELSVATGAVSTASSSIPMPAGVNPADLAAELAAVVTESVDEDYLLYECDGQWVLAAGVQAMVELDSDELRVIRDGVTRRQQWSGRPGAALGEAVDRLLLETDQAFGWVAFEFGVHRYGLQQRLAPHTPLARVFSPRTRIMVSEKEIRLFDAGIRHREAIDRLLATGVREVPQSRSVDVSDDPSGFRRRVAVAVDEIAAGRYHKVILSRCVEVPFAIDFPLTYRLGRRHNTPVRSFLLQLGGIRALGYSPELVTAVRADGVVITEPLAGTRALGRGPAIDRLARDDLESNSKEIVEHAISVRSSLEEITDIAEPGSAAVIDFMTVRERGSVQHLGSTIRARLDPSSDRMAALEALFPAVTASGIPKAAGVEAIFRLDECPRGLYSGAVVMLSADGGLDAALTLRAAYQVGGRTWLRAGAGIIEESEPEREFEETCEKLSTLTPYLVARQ
AID504770 = E. coli YBA685 growth inhibition, screen for V. cholerae RctB inhibitors; z-score (test concentration not listed); E. coli YBA685 rctB-dependent plasmid, OD600 growth, 3 h; stronger effect = lower value; AID 504770; 0.27% of 130,000 active; in the data active means z-score below about -2, passing the limit was not always enough
Mtb MenB inh = inhibitors of Mycobacterium tuberculosis MenB enzyme; 0.43% of 100,000 active; MenB enzyme assay, absorbance read-out; P9WNP5; inhibition, % (concentration not given with the values); AID 540299; in the data active means inhibition above about 21%, passing the limit was not always enough
Numbers without * were called inactive; nt = no result shown; ! = a repeat was not active.

SMILES	PV pol inh	MbtI inh	AID504770	Mtb MenB inh
Cc1cccc(NC(=O)c2c(NC(=O)c3ccccc3)sc3c2CCC3)c1	104.0	nt	nt	nt
NC(N)=NC(N)=Nc1ccc(Cl)cc1Cl	100.0	-12.0	-0.15	-10.0
CN(c1ccc(-c2csc(-c3cccs3)n2)cc1)S(C)(=O)=O	88.0*	39.0	-0.25	-17.5
CN(CC(=O)N1CCc2ccccc2C1)c1ccccc1	98.0	-1.0	0.1	nt
C=CC1=C(C(=O)O)N2C(=O)[C@@H](NC(=O)/C(=N\O)c3csc(N)n3)[C@H]2SC1 (stereo in doubt)	100.0	-4.4	-5.05*	-0.1
Cc1ccsc1C(N)=S	103.0	6.0	-0.8	-20.2
CC(=O)c1ccc(NC(=O)C2=CC(c3cccs3)=NS(=O)(=O)N2C)cc1	-12.0*	nt	nt	nt
c1ccc(-c2nnc(SCCN3CCOCC3)o2)cc1	100.0	-3.7	-0.2	26.2*
S=c1[nH]c2ccccc2n1CCc1ccccc1	67.0*	80.5*	1.3	-56.7
COc1ccc(C2(CNC(=O)c3ccco3)CCOCC2)cc1	78.0*	nt	0.15	-12.9
Nc1nc(SCC(=O)c2ccc(Cl)cc2)n[nH]1	nt	nt	-2.65*	nt
Clc1cccc2sc(N3CCCC3)nc12	102.0	-0.9	-0.8	-4.0
CC(=O)N(c1ccccc1)c1nc(/C=C/C(=O)O)cs1	104.0	-2.7	0.15	8.1
CCOC(=O)C(C#N)=c1sc(=C(C#N)C(=O)OCC)s1	88.0*	75.5*	0.55	-19.2
COC(=O)c1cn(CC(=O)NC2CCCCCC2)c2ccccc12	100.0	-1.4	0.65	30.7*
CN(C)c1nc(Nc2ccccc2)nc(N(C)C)n1	99.0	5.3	-0.5	33.8
Cc1cc(C(=O)NC2CCCCCC2)no1	106.0	-10.1	-0.4	-3.0
CCn1cc(C(=O)O)c(=O)c2cc(F)c(N3CCN(C(=O)c4ccc(F)cc4)CC3)cc21	102.0	-94.0	-3.65*	-18.7
CC(C)n1c(=S)[nH]c2c1c(=O)[nH]c(=O)n2C	101.0	101.6*!	-0.3	0.3
O=C(Cn1c2ccc(F)cc2c2nc3n(c(=O)c21)CCS3)N1CCCC1	103.0	43.5	2.2	30.3*
COC(=O)c1ccc(-c2ccco2)n1CC(=O)N1CCC(C(N)=O)CC1	100.0	-7.6	-1.3	-4.8
O=C(CSC1=NCCS1)OCN1C(=O)c2ccccc2C1=O	104.0	22.0	0.5	38.4*
COc1ccc(C(=O)n2ncc(C#N)c2N)cc1	96.0	-4.7	0.05	-2.6
O=C(c1cccs1)n1ccc(C(F)(F)F)n1	nt	nt	-0.6	nt
N/C(=N\C(=S)Nc1ccccc1)N1CCOCC1	103.0	-1.1	1.5	-26.3
SMILES	PV pol inh	MbtI inh	AID504770	Mtb MenB inh
CCCSc1nc(-c2ccccc2)[nH]c1S(=O)(=O)c1ccc(C)cc1	-16.0*	nt	nt	nt
O=c1cc(-c2ccccc2)oc2cc(Cl)ccc12	nt	nt	-0.75	nt
S=C(NC1CCCCC1)Sc1ccc(Cl)cc1	94.0	56.3*	-0.9	-15.7
CN1C(=O)C2C(C1=O)C1(C)C=CC2(C)O1 (centres undefined)	nt	23.5	0.25	-2.4
Cc1nn(-c2ccccc2Cl)c2nc(-c3ccco3)cc(C(=O)NN)c12	88.0*	103.3	0.65	2.3
Cc1ccc(C)c(CSc2nc3ccncc3n2Cc2nc(-c3ccccc3Cl)oc2C)c1	106.0	nt	nt	nt
CC(C)(C)NCC(O)c1ccccc1Cl (centres undefined)	102.0	-2.3	0.75	54.7*
CC1=C(C(=O)Nc2cc(Cl)ccc2C)C(c2ccco2)n2ncnc2N1 (centres undefined)	108.0	nt	nt	nt
O=C(C1=Cc2sc3c(c2CS1)CCCC3)N1CCC2(CC1)OCCO2	104.0	95.1*	0.55	-15.3
COC(=O)N(c1ccccc1)P1(=S)OCCO1	96.0	101.8*	1.05	36.5*
O=C(O)C1CSC(c2ccncc2)=N1 (centres undefined)	101.0	16.6	0.85	90.1*
S=C(c1ccc(-c2ccc(Cl)cc2)o1)N1CCOCC1	99.0	76.8*	-1.3	-29.9
CCOC(=O)c1c(NC(=O)c2ccc(S(=O)(=O)N(C)C)cc2)sc2c1CCN(C)C2	99.0	nt	nt	nt
C=CCn1c(=S)[nH]c2ccccc2c1=O	104.0	18.9	0.95	31.1*!
Cn1c(N)c(C#N)c2c(c1=S)CCCC2	88.0*	23.9	-2.85*	-45.2
NC(=O)NCc1ccccn1	102.0	7.3	-0.65	-31.7
CCOC(=O)c1[nH]c(C)c(C(=O)OCC(=O)c2cc(C)n(-c3nccs3)c2C)c1C	106.0	-3.8	1.75	-27.5
